The list is not random: actives were taken first. Their share in the collection is about 2.1%.
aSyn yeast inh: rescues yeast growth from alpha-synuclein toxicity | Yeast expressing alpha-synuclein, growth rescue, BacTiter-Glo, 24 h | Potency, µM (highest dose often 46.1 µM), for inactives: at the top dose growth rescue (activation), hits mostly activators | hit rate 0.14% among 370,000; further: % of control where 0% means no effect; nearly all actives have a fitted effect of over 65% in size
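Rescue of yeast growth: cells expressing toxic alpha-synuclein, induced in galactose at OD600 0.02, incubated with compound 24 h at 30 C. ATP luminescence quantified growth; inhibitors of toxicity appear as activators.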
Abeta yeast res: A-beta toxicity reversal in yeast | yeast expressing A-beta42, growth rescue, OD600, 48 h; response scale: 0% DMSO, 100% iron-clioquinol control | Potency, µM (series often up to 46.1 µM), actives largely listed as activators | hit rate 0.063% among 410,000 | AID 1347071; further: nearly all actives have a fitted effect of over 55% in size
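Growth rescue measured by 600 nm absorbance after 48 h yeast culture at 30 C with compound. Values normalized between DMSO and an equimolar ferric chloride plus clioquinol control.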
FUS yeast rescue: rescues growth of FUS-expressing yeast | S. cerevisiae FUS-expressing, growth rescue, OD600, 24 h | Potency, µM (titrated, usually from 76.6 µM), actives largely listed as activators | hit rate 0.24% among 390,000 | AID 1347120;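 further: plate controls were DMSO vehicle for no effect and reference control for full effect; nearly all actives have a fitted effect of over 55% in size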
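Toxicity suppression screen in FUS-yeast. Cells induced with 2% galactose, starting OD 0.005, treated 24hr at 30C with compounds at multiple final concentrations; growth by OD600.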
TDP43 rescue: rescues yeast growth from TDP-43 toxicity. TDP-43 expressing yeast growth rescue, BacTiter-Glo, 24 h. Potency, µM (highest dose often 46.1 µM), without a hit: top-dose growth rescue (activation), most hits filed as activators. hit rate 1.8% among 410,000. AID 652104; further: % of control where 0% means no effect; nearly all actives have a fitted effect of over 50% in size
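Galactose-induced TDP-43 yeast, OD600=0.02, compound pinned; 24 hr, 30 deg C; BacTiter-Glo luminescence for growth. Inhibitors of TDP-43 toxicity read as activators.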
* marks the source's active call; other numbers are inactive results; i = inactive; ? = inconclusive; nt = no result shown; ! = not confirmed by another sample. The call rests on the fitted dose curve; in most records, active means well fitted curve in the direction sought with a large enough effect; inconclusive means small, poorly fitted or top-dose-only effect, or another doubt; inactive means no such curve, though single readings can be large; an effect the other way counts as inactive or inconclusive. Potency means the concentration at half of the fitted maximal effect.

SMILES	aSyn yeast inh	Abeta yeast res	FUS yeast rescue	TDP43 rescue
COc1cc(/C=C/C(=O)Nc2cc(C(F)(F)F)ccc2Cl)cc(OC)c1OC	0%	i	i	22µM*
COc1ccc(C(=O)/C=C2/C(=O)Nc3ccccc32)cc1	-53%	i	i	2.8µM*
CCCCCCCCCCCCCCCC[n+]1cccc(C(=O)N(CC)CC)c1	-10%	i	28µM*!	-18%
CCOC(=O)Cn1c(=O)oc2cc(S(=O)(=O)Nc3cc(OC)cc(OC)c3)ccc21	nt	i	i	11%
COC(=O)c1c(Oc2ccc(C(C)=O)cc2)nnc(-c2ccccc2)c1-c1ccccc1	nt	i	?	-9%
COCCNC(=S)NN=C1CCCCC1	0%	i	i	-18%
C=CCN(CC=C)C(=S)NC(=O)c1ccc(C)c(Br)c1	14µM*	i	nt	?
CNC(=O)c1c(NC(=O)c2ccc(N3C(=O)CCC3=O)cc2)sc2c1CCC(C)C2 (stereo unspecified)	1%	i	nt	32µM*
CC1CCCCC1N(C(=O)c1cc(C2CC2)on1)C1CCCCCC1 (stereo unspecified)	nt	nt	i	nt
CC1(OC(=O)c2cccs2)C(=O)C=C2C=C(C3CC3)OC=C2C1=O (stereo unspecified)	-6%	i	i	20µM*
Nc1c(Br)cc(/C=C/c2ccnc3ccccc23)cc1Br	-12%	nt	nt	nt
O=C(Nc1nc(-c2ccco2)c(-c2ccco2)s1)C1CCC1	-30%	i	i	35µM*
CC1(C)OC(=O)C2(Cc3cc(C(F)(F)F)ccc3N3CCCCC32)C(=O)O1 (stereo unspecified)	-13%	nt	nt	nt
COC(=O)c1sccc1NC(=O)Nc1ccccc1Cl	-10%	i	i	11µM*
CCOC(=O)c1ccc(-n2c(CCC(=O)O)ccc2-c2ccc(F)cc2)cc1	9%	i	i	13µM*
CC1(C(=O)Nc2cccc3ncccc23)CCN1C(=O)Cc1ccc(-c2ccccc2)cc1 (stereo unspecified)	7%	i	?	25µM*
COc1ccc([C@@H]2CC=C(C(=O)O)[C@H](c3ccc(Br)cc3)N2S(=O)(=O)c2ccccc2C)cc1	-63%	i	?	35µM*
O=C(/C=C/c1ccccc1)NC(=S)Nc1ccccc1	0%	?	i	10%
O=C(NNC1=C(C(=O)C(F)(F)F)CCC1)c1ccccc1O	-9%	i	i	-18%
Clc1nc2c(-c3ccccc3)nnn2c2ccccc12	-16%	i	i	6.3µM*
CCOc1ccc(CCNC(=O)CCSCc2cccc(Cl)c2)cc1OCC	nt	i	i	22µM*
Cc1ccc(CNS(=O)(=O)c2ccc(C)s2)cc1	4%	i	i	?
O=C(Nc1ncc2c(n1)-c1ccccc1CC2)c1cccc(Cl)c1	-2%	i	nt	13µM*
O=C1CCc2cc(-c3csc(-c4ccc(O)cc4)n3)ccc2N1	4%	nt	nt	nt
CN(C)c1ccc(N=Cc2ccncc2)cc1	0%	nt	nt	nt
SMILES	aSyn yeast inh	Abeta yeast res	FUS yeast rescue	TDP43 rescue
c1ccc2c(c1)OCC(c1nn3c(Cn4nnc5ccccc54)nnc3s1)O2 (stereo unspecified)	-3%	i	32µM*	-3%
CCc1ccccc1NC(=O)c1sc(-n2nc(C)c(Cc3ccccc3)c2C)nc1C	nt	i	i	-3%
CC(=O)Nc1ccc(N=Nc2ccccc2)cc1	-12%	i	nt	10µM*
O=C(NCCc1csc(-c2ccc(F)cc2)n1)c1ccc(Br)o1	nt	i	i	?
Cc1cccc(/C(N)=N/OC(=O)c2ccncc2)c1	-10%	i	i	?
COc1ccc(Cn2c(=O)c3cccnc3n(CC(=O)Nc3c(C)cc(C)cc3C)c2=O)cc1	nt	i	i	5%
O=C(OC12CCCN(C1)/C(=C/c1ccncc1)C2)C1CCCCC1 (stereo unspecified)	nt	nt	i	nt
CCc1ccc(NC(=S)N(Cc2ccccc2)Cc2ccccn2)cc1	-9%	13µM*	i	?
CN1CCC(N(C)C(=O)c2sc3cc(F)ccc3c2Cl)CC1	-6%	i	i	6%
